Source: PubChem BioAssay
Compounds with a hit are over-represented: about 6.6% of the library has one in this group of screens.
Fluor 339 460 – intrinsic fluorescence of library compounds, ex339/em460 – biochemical, MLSMR library, data from DPM-DC assay, artefact control, profiling panel; AID 709; compound autofluorescence, ex339/em460 nm, NADH buffer; hits give high values; 1 = no-compound wells, NADH background; fluorescence fold increase at 10 µM; actives 5.5% (n = 65,000);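 active means at 10 µM, mean starting fluorescence two-fold or more over control wells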;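 further: signal is the first read of a kinetic run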
Spn MK inh – blocks S. pneumoniae mevalonate kinase; purified MK, PK/LDH-coupled NADH absorbance 340 nm; inhibition, % at 10 µM; actives 0.48% (n = 65,000); AID 555;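 active means ranked among the strongest by inhibition in the single 10 µM screen, a fixed top-ranked set picked for dose follow-up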
Spn PMK inh – S. pneumoniae PMK inhibition; purified PMK, PK/LDH-coupled NADH absorbance 340 nm; inhibition, % at 10 µM; actives 0.49% (n = 65,000);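 active means top-ranked compounds by inhibition in the single 10 µM screen, taking a fixed number of the strongest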
DPM-DC inhibit – S. pneumoniae DPM-DC inhibition. purified DPM-DC, PK/LDH coupled NADH fluorescence. calls only at 10 µM. actives 0.49% (n = 65,000);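 active means the 320 compounds with the highest percent inhibition in the single-dose primary screen, excluding strongly autofluorescent ones, cut at about 32% in these data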;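 further: kinetic rate of NADH fluorescence loss reporting ADP formed by the decarboxylase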
NADH coupling – blocks coupling enzymes of NAD/NADH assays | coupled PK/LDH NADH assays, four targets | IC50, µM (doses to about 10 µM) | actives 0.02% (n = 65,000);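 active means single-dose screening hits from any of four coupled enzyme assays that gave an IC50 when retested across doses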;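 further: the DPM-DC format reads NADH fluorescence rather than 340 nm absorbance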
Each line names hits and unclear results; the compound was inactive in the other large screens.

O=C(Nc1ccc(-c2nc3ccccc3o2)cc1)c1ccc2c(c1)OCO2	Fluor 339 460 3.62 (not shown: DPM-DC inhibit)
O=C1OC(Nc2ccc(F)cc2F)c2ccccc21 (stereo unspecified)	none
COc1ccc2nc(N3CCC(O)CC3)c(C#N)cc2c1	Fluor 339 460 2.87
O=C(c1cc2c(=O)oc3ccccc3c2s1)N1CCOCC1	none
CCOC(=O)c1sc2nc(NC(=O)C3CCCCC3)sc2c1C	none
CCOc1ccc(CNC(=O)C(CC)n2nc(C)n3c(cc4occc43)c2=O)cc1OC (stereo unspecified)	none
CCOC(=O)CC(=O)CSc1nc(-c2cccnc2)ccc1C#N	Fluor 339 460 2.1 (not shown: DPM-DC inhibit)
Cc1cc(C(F)F)n2nc(C(=O)Nc3cccc(C(F)(F)F)c3)nc2n1	none
CN1CCc2c(sc3c2C(=O)NC(c2ccccn2)N3)C1 (stereo unspecified)	Fluor 339 460 2.41
CCOC(=O)C1(c2nc(N)cs2)COC(=O)C1 (stereo unspecified)	none
CSCC[C@H](NC(=O)C1CCN(S(=O)(=O)c2ccc(C)cc2)CC1)C(=O)NCc1ccco1	none
Cc1ccc(C)c(C(=O)CC2(O)C(=O)N(C)c3ccccc32)c1 (stereo unspecified)	none
COc1ccc(C(=O)NCCn2ccc3ccccc32)c(OC)c1	none
COc1ccccc1N1CCN(Cc2ccsc2)CC1	Spn MK inh 42
Cc1nn(-c2ccccc2)c2c1C(O)n1c(nc3ccccc31)S2 (stereo unspecified)	Spn MK inh active
Cc1csc(NC(=O)C2CCCN(S(=O)(=O)c3ccc(Br)s3)C2)n1 (stereo unspecified)	none
O=C1CC(c2cccnc2)c2cc3c(cc2N1)OCO3 (stereo unspecified)	DPM-DC inhibit active
Cc1cc2c(c(N)n1)c(=O)oc1ccccc12	Fluor 339 460 3.7 (not shown: DPM-DC inhibit)
C=CCOC(=O)COc1ccc2c(C)c(C)c(=O)oc2c1C	Fluor 339 460 2.4 (not shown: DPM-DC inhibit)
Cc1ccc(-c2nc(CN(C)C)cc(CN(C)C)c2O)cc1	Fluor 339 460 3.8 (not shown: DPM-DC inhibit)
O=C(CSc1cccc2cccnc12)NCc1ccco1	Fluor 339 460 4.9 (not shown: DPM-DC inhibit)
c1ccc2[nH]c(SCCN3CCOCC3)nc2c1	none
CC(C)c1ccc(NC(=O)N2CCC(c3nc4ccccc4o3)CC2)cc1	none
COC(=O)Nc1c(-c2ccccc2)nc2ccccn12	Fluor 339 460 2.1 (not shown: DPM-DC inhibit)
CCOc1ccccc1CN1CCN(S(=O)(=O)CC)CC1	Spn MK inh 58
CCSCc1nnc(SCC(=O)c2ccc(OC)cc2)n1C	none
Clc1ccccc1-c1nn2c(Cn3cnc4ccccc43)nnc2s1	none
CN(C)S(=O)(=O)Nc1ccc(NS(=O)(=O)N(C)C)c(S(=O)(=O)c2ccccc2)c1	none
COc1ccc(OC)c(NC(=O)CNC(=O)Cn2ccc3ccccc3c2=O)c1	Spn PMK inh 30
O=C(NCCN1CCOCC1)c1ccc(-c2ccccc2)cc1	none
Cc1cc(N2CCN(C(=O)c3ccco3)CC2)n2ncc(-c3ccccc3)c2n1	none
O=C(NCc1ccco1)c1ccccc1NS(=O)(=O)c1ccc2c(c1)OCCO2	Fluor 339 460 2.9, DPM-DC inhibit active
NC(=O)c1ccccc1NS(=O)(=O)Cc1ccc(Cl)cc1	Fluor 339 460 3.92 (not shown: DPM-DC inhibit)
Cc1ccc(S(=O)(=O)c2cc3c(=O)n4ccccc4nc3n(C)c2=N)cc1	none
COC(=O)c1ccccc1NC(=O)C1CCCN(S(=O)(=O)c2ccc(OC)cc2)C1 (stereo unspecified)	none
COc1cc(NC(=O)c2cc3ccccc3o2)c(OC)cc1Cl	Fluor 339 460 2.2 (not shown: DPM-DC inhibit)
O=C(NCCN1CCOCC1)c1ccc2c(c1)N(Cc1ccccc1)C(=O)CS2	none
CCOC(=O)c1sc2nc(NC(=O)C3CC3)sc2c1C	Fluor 339 460 2.01
CCN(CC)CCNC(=O)c1c(C)oc2cc(Br)c(OC)cc12	none
O=C1CC(N(Cc2ccco2)C(=O)Nc2ccc(F)cc2)C(=O)N1c1ccc(F)cc1 (stereo unspecified)	none
CCCS(=O)(=O)N1CCCC(C(=O)NCCc2ccc(OC)c(OC)c2)C1 (stereo unspecified)	none
CCCCn1c(SCC(=O)Nc2cccc(OC)c2)nc2ccc(N3CCOCC3)cc2c1=O	Fluor 339 460 3.1
COc1cc2[nH]c3c(N4CCC(C(N)=O)CC4)ncnc3c2cc1OC	Fluor 339 460 2.8
NC(=O)c1ccccc1NC(=O)CS(=O)(=O)Cc1ccccc1	none
CCCS(=O)(=O)N1CCN(Cc2ccccc2OCC)CC1	none
CCN(CC)S(=O)(=O)c1cccc(-c2nnc(SCC(=O)c3cc(C)n(C)c3C)o2)c1	none
Brc1ccccc1-c1nnc2sc(-c3ccc4c(c3)OCCO4)nn12	Fluor 339 460 2
CC1(C)Cc2c(C#N)c(OCC(=O)c3ccc(Cl)cc3)nc(-c3ccco3)c2CO1	Fluor 339 460 2.12
O=C(O)c1cc(=O)c2c(OCC(O)COc3cccc4oc(C(=O)O)cc(=O)c34)cccc2o1	none
O=C(CSc1nc2cc(Cl)ccc2s1)N1CCN(C(=O)c2ccco2)CC1	none
Cc1cc(=O)oc2c(CN3CCC(C)CC3)c(O)c(Cl)cc12	Fluor 339 460 2.3 (not shown: DPM-DC inhibit)
COc1ccc2c(C)cc(=O)oc2c1C	Fluor 339 460 2.1 (not shown: DPM-DC inhibit)
COc1ccccc1-n1c(=O)c2c3c(sc2n2c(SC)nnc12)CCC3	none
O=C(OCC(=O)N1CCOCC1)c1ccc[nH]c1=O	none
Cc1ccc(-n2c(SCC(=O)NCc3ccco3)nnc2-c2cccnc2)c(C)c1	DPM-DC inhibit active
CC1SC(=NC(=O)c2ccco2)NC1=O (stereo unspecified)	Spn PMK inh 26
Cc1cccn2c(=O)c3cc(C(=O)NCCN4CCOCC4)n(Cc4ccccc4)c3nc12	Fluor 339 460 3.8 (not shown: DPM-DC inhibit)
COc1ccc(-n2nc3c(c2NC(=O)c2cc4ccccc4oc2=O)CS(=O)(=O)C3)cc1	none
COC(=O)C1=CNC=C(C(=O)OC)C1c1ccccc1Cl	Fluor 339 460 3.63 (not shown: DPM-DC inhibit)
O=C(c1ccc(COc2c(F)c(F)cc(F)c2F)o1)N1CCN(c2ccc(Cl)cc2)CC1	none
Cc1cc(=O)oc2c(CN3CCCCC3)c(O)c(Cl)cc12	Fluor 339 460 2.4 (not shown: DPM-DC inhibit)
CCOC(=O)C1CCCN(c2ncnc3c2cnn3-c2cccc(C)c2)C1 (stereo unspecified)	none
Cc1ccc(-c2nc3c(=O)n(C)c4ccccc4c3o2)cc1	Fluor 339 460 4.65 (not shown: DPM-DC inhibit)
COc1ccc(C(F)(F)F)cc1NC(=O)c1nc2nc(C)cc(C(F)F)n2n1	Fluor 339 460 3 (not shown: DPM-DC inhibit)
COC(=O)C1=CN(C2CC2)C=C(C(=O)OC)C1c1ccc(C(=O)OC)cc1	Fluor 339 460 2.1 (not shown: DPM-DC inhibit)
COc1ccc(CCC(=O)NC2=NCCS2)cc1OC	none
COC(=O)c1c(C#N)c(N)nc2c1CCCC2	Fluor 339 460 3.8 (not shown: DPM-DC inhibit)
Nc1nc2c3ccccc3nc(C3CC3)n2n1	none
COCCN1C=C(C(=O)OC)C(c2ccc(OC)c(OC)c2)C(C(=O)OC)=C1	Fluor 339 460 2.24 (not shown: DPM-DC inhibit)
Cc1ccc2nc3c(cc(C(=O)NCCCn4ccnc4)n3C)c(=O)n2c1	Fluor 339 460 3.93 (not shown: DPM-DC inhibit)
Cc1cc2cc(CN(C(=O)C3CC3)C3CCCC3)c3nnnn3c2cc1C	none
